Assay outcomes from PubChem.
Sampled rows, rich in hits. Any-hit rate of the full collection: about 3.6%.
D1 potentiator: Potentiators of Human D1 Dopamine Receptor: qHTS; hit rate 0.036% among 360,000; potentiation, % at 10 µM; AID 504651, 2011; HEK293 TREx D1 cells, calcium flux, dopamine EC20 potentiation; D(1A) dopamine receptor (Homo sapiens), P21728; in the data active = potentiation above about 30%; note: 0% is about no effect
D1 ag: Allosteric Agonists of the Human D1 Dopamine Receptor: qHTS; activation, % at 2 µM; D(1A) dopamine receptor (Homo sapiens), P21728; AID 504660, 2011; hit rate 1% among 360,000; HEK293 T-REx D1 cells, calcium flux, agonist mode; note: 0% is about no effect
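Tetracycline-induced HEK293 TREx D1 cells, force-coupled to calcium signalling, were dye-loaded with a no-wash calcium kit. Compound was pin-added after a 10 s baseline. Fluorescence was read kinetically at 1 cycle/s for 180 s, with calcium rises flagged as agonism.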
D1 antagonist: Antagonist of Human D 1 Dopamine Receptor: qHTS. HEK293 TREx D1 cells, calcium flux, dopamine EC80; active compounds read low. activity change, negative = inhibition, % at 10 µM. hit rate 3.2% among 360,000. AID 504652, 2011; in the data active = activity change below about -30%; note: % is set by controls: 0 for no effect and ±100 for the full control effect
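Compound effects on dopamine-evoked calcium signalling were measured in tetracycline-induced HEK293 Trex D1 cells. Dopamine at EC80 followed a 180 s compound pre-read, and fluorescence was tracked kinetically for 180 s more.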
TRHR agonist: qHTS for Small Molecule Agonists and Allosteric Enhancers of Human TRH Receptor: Primary Screen for Agonists | Thyrotropin-releasing hormone receptor (Homo sapiens), P34981 | TRHR cells, calcium flux fluo-8, FDSS agonist mode | activation, % at 2 µM | hit rate 0.18% among 360,000; note: 0% is about no effect
Target sequence (P34981 whole entry, looked up): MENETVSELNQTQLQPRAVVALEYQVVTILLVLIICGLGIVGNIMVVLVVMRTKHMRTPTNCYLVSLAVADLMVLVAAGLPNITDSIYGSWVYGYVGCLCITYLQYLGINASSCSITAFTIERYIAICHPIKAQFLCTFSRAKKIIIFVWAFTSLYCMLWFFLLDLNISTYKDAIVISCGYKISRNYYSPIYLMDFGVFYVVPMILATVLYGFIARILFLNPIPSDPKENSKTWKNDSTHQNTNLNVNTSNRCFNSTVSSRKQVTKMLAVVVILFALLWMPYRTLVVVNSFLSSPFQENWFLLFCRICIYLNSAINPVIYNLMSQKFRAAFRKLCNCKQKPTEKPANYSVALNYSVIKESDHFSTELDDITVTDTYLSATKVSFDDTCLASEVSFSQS
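In this calcium-flux screen, cells bearing human TRHR are dye-loaded with fluo-8, baselined for 10 cycles, then exposed to library compounds; positive kinetic calcium responses during the agonist phase mark hits, with TRH as control.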
LDHA inh: qHTS assay for inhibitors of human lactate dehydrogenase; purified LDHA, NADH/diaphorase-resazurin fluorescence; active compounds read low; activity change, % (values are at about 110 or 230 µM); hit rate 0.15% among 480,000; in the data active = activity change below about -30%;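 note: plate controls were DMSO wells for no effect and wells without enzyme for full effect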
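Human LDH5 (2 nM) was incubated with 0.06 mM NADH and 0.2 mM pyruvate for 5 min at room temperature in Tris pH 7.4. Remaining NADH was coupled through diaphorase/resazurin, and resorufin fluorescence was read at 0 and 20 min.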
TRHR enhancer: qHTS for Small Molecule Agonists and Allosteric Enhancers of Human TRH Receptor: Primary Screen for Enhancers | Thyrotropin-releasing hormone receptor (Homo sapiens), P34981 | TRHR cells, fluo-8 calcium fluorescence, EC20 TRH enhancement | enhancement, % at 2 µM | hit rate 0.66% among 360,000 | AID 493056, 2011; in the data active = enhancement above about 30%; note: 0% is about no effect
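TRHR-expressing cells loaded with fluo-8 calcium dye were read kinetically (ex 480/em 530) during compound addition, then stimulated with an EC20 of TRH (10 nM final). Enhancement of the Gq-mediated intracellular calcium response was scored.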
* = called active by the depositor; ? = inconclusive; . = not tested or not shown; ! = a repeat was not active. Cut-off read from the data, not from the text of the source, unless noted: active = activation above about 30%; inactive = the rest.

SMILES | D1 potentiator | D1 ag | D1 antagonist | TRHR agonist | LDHA inh | TRHR enhancer
Cc1ccc(C)c(NC(=O)CC(C)(C(=O)O)c2ccccc2)c1 (stereo unspecified) | . | . | . | . | 10.8 | .
Cc1nc2cc(NC(C)C(=O)Nc3ccc(C(N)=O)cc3)ccc2o1 (stereo unspecified) | . | . | . | . | 86.2 | .
O=C(Nc1ncc(S(=O)(=O)c2ccc([N+](=O)[O-])cc2)s1)c1ccccc1F | 8.3 | 37.9* | -12.0 | 7.7 | -1.0 | 3.5
COCCNC(=S)N(C)[C@H]1C[C@H]2c3cc(Oc4ccccc4C)ccc3CCN2C(=O)[C@H]1[C@H](C)O | . | . | . | . | -19.5 | .
CCCCCCCOC(=O)C[N+](C)(C)CCOC1CC2CCC1(C)C2(C)C (stereo unspecified) | 5.8 | 131.1* | 41.8 | 1.3 | -1.1 | -1.5
CCN(CC)S(=O)(=O)c1ccc2c(c1)cc(C(=O)NCCc1ccco1)n2C | . | . | . | . | 2.8 | .
C=CCc1ccccc1OCCSc1nc2ccc([N+](=O)[O-])cc2s1 | 1.4 | 18.0 | -12.8 | 1.1 | -1.7 | -1.9
O=C(c1ccco1)N(Cc1ccc([N+](=O)[O-])cc1)c1ccc(Br)cc1 | -2.3 | -0.5 | 0.2 | 0.1 | -3.7 | 1.1
COc1cc(NC(=O)c2cccs2)c(OC)cc1NC(=O)Nc1ccc(F)cc1 | -9.9 | 1.8 | -45.0* | -1.2 | 3.1 | 0.0
Cc1ccc(C(=O)NCC(=O)OCC(=O)c2ccc(C)c([N+](=O)[O-])c2)cc1 | -24.0 | 1.2 | -45.9* | -1.6 | -9.8 | -6.2
CCC(=O)c1ccc(OC(=O)c2ccc(Br)o2)cc1 | . | . | . | . | -8.4 | .
Fc1cccc(/C=N/Nc2ccc(Cl)c(Cl)c2)c1 | . | . | . | . | -7.0 | .
Cc1cc(N2CCCC2)ccc1/C=C1\NC(=S)N(C)C1=O | 7.3 | 213.1* | -7.5 | 63.5* | 3.4 | 8.1
CN1CCC(Oc2ccccc2Sc2ccccc2)CC1 | -10.2 | 26.4 | -62.6* | 1.1 | ? | 7.5
Cc1[nH]c2ccccc2c1C(=O)COC(=O)c1cc2ccccc2[nH]1 | . | . | . | . | -20.0 | .
CCN(CC1CCOC1)C(=O)Cn1nc(C)c2ccccc2c1=O (stereo unspecified) | . | . | . | . | 0.4 | .
COc1cc(/C=N/NC(=O)c2ccc(CSc3nc4ccccc4[nH]3)cc2)cc(OC)c1OC | -9.9 | 10.9 | -33.5* | -0.6 | -7.9 | 3.9
COc1ccc(CCNC(=O)CN(c2ccccc2OC)S(=O)(=O)c2ccc(C)cc2)cc1 | 5.4 | 37.1*! | -36.0*! | 0.2 | 0.4 | -5.1
O=C(/C=C/c1ccccc1)c1ccc2c(c1)OCO2 | 5.3 | 3.9 | -5.0 | 0.4 | 0.8 | 4.3
CC(=O)c1ccc(N2CCN(C(=O)c3nn(Cc4ccccc4)c(=O)c4ccccc34)CC2)cc1 | -6.5 | 3.5 | -44.9* | 0.3 | 10.6 | 0.8
CC(=O)c1cccc(NC(=O)CSc2nc(-c3ccccc3C)nc3cc(=O)[nH]n23)c1 | . | . | . | . | 0.5 | .
O=C(NNC(=O)c1ccc(Cl)c(Cl)c1)c1cccnc1 | -13.7 | 1.0 | -73.6* | 0.3 | -1.6 | -5.3
CCOC(=O)Cc1cc(-c2ccc(F)cc2)nc2ccc3ccccc3c12 | -10.6 | 8.5 | -56.6* | 0.6 | -3.2 | 1.2
COc1ccccc1-c1c(-c2ccc(OCC(=O)NN)cc2O)n[nH]c1C(F)(F)F | 2.0 | 1.4 | -9.9 | 0.5 | 0.6 | -1.8
COc1ccc(CC(=O)NC(=S)Nc2cccc(C)c2)cc1 | . | . | . | . | -0.8 | .
SMILES | D1 potentiator | D1 ag | D1 antagonist | TRHR agonist | LDHA inh | TRHR enhancer
CCOc1ccc(C(=O)Nc2c(C(=O)c3ccc(OC)cc3)oc3ccccc23)cc1 | -1.5 | 0.4 | -5.0 | -0.5 | -12.8 | -1.9
Cc1ccccc1Nc1nnc(SCc2cc(=O)n3ccsc3n2)s1 | 8.2 | 4.6 | -54.1* | -0.2 | 6.1 | 8.2
Cc1cc(C(=O)OCC(=O)NC(=O)c2cccn2C)c2ccccc2n1 | -4.5 | 45.0* | 16.8 | -0.6 | -0.1 | -9.5
COC(=O)c1sccc1NC(=O)Nc1ccc(C)cc1 | -4.5 | 0.7 | -12.9 | -0.2 | -4.3 | 5.3
O=C(Nc1ccc(N2CCN(C(=O)c3ccco3)CC2)cc1)c1ccccc1 | 2.4 | 0.6 | -55.7* | 0.0 | -3.0 | 4.2
Cc1ccc(NC(=O)Nc2ccon2)cc1 | -1.2 | 2.8 | 3.3 | -0.2 | 0.0 | -4.0
CCN(CC)S(=O)(=O)c1cc(-c2n[nH]c(=O)c3ccccc23)ccc1C | . | . | . | . | -33.2* | .
O=C1CCCC2=C1C(c1ccc(O)cc1)c1c(ccc3ccccc13)N2 (stereo unspecified) | -13.1 | 0.8 | -52.8* | 1.9 | -1.7 | 2.1
Cc1ccc(Cn2nnc3c(=O)n(CC(=O)OCc4ccccc4)cnc32)cc1 | -7.2 | 3.6 | -33.0* | 0.3 | -1.4 | 4.9
COc1cccc(C2(CC#N)CCOC(C)(C)C2)c1 (stereo unspecified) | . | . | . | . | 2.8 | .
Cc1cccc(C(=O)NCCCN(C)CC(F)(F)F)n1 | . | . | . | . | -30.7* | .
CCCc1ccc(NC(=O)Cc2n[nH]c(=O)c3ccccc23)cc1 | . | . | . | . | 5.9 | .
Cn1c(=O)n(C)c2cc(N3CCCC3)c(NC(=O)Nc3ccccc3)cc21 | -1.2 | -0.5 | -11.1 | 0.6 | 3.9 | -7.0
COc1ccc(/C=C/C(=O)OCC(=O)c2ccc3c(c2)NC(=O)CO3)cc1 | 30.2* | 0.9 | 8.5 | 1.4 | -15.9 | 14.8
CC1CCCN(C(=O)Cn2c(=O)oc3cc(S(=O)(=O)N4CCCCC4)ccc32)C1 (stereo unspecified) | 3.6 | 1.1 | 27.2 | -0.3 | -1.9 | -2.8
CCCCn1c(O)c(N=Nc2ccccn2)c2ccccc21 | -4.7 | 3.4 | 15.1 | -0.8 | 4.5 | -1.6
Cc1cccc(N(CC(=O)NC2CCCC2)C(=O)CCC(=O)Nc2nc(C)cs2)c1 | -2.1 | 6.7 | 24.8 | 1.5 | 1.8 | 3.3
Clc1ccc(OCCOCCNCc2ccccc2)cc1Cl | -5.2 | 46.8* | -25.7 | 1.7 | -6.2 | 2.9
Clc1ccc(-c2ccc(CNc3ncn[nH]3)o2)c(Cl)c1 | . | . | . | . | 8.3 | .
CN(C)CCNc1oc(-c2ccccc2F)nc1S(=O)(=O)c1ccc2c(c1)OCCO2 | . | . | . | . | -5.0 | .
Cc1ccc(S(=O)(=O)N2CCN(Cc3ccco3)CC2)c(C)c1 | 37.5* | 4.0 | -7.6 | -0.3 | -0.2 | -6.0
CCOC(=O)C1CCN(Cc2oc(CO)cc(=O)c2O)CC1 | -0.4 | 4.3 | -4.0 | -0.1 | -2.9 | 30.4*
Cc1ccccc1OCC(=O)Nc1ccc(Cc2ccncc2)cc1 | -3.4 | 15.7 | -43.7* | -0.2 | -3.7 | 1.7
O=C(Nc1ccccc1C(F)(F)F)C1CCN(c2nnc(-n3cccc3)s2)CC1 | -4.7 | 7.2 | -12.2 | -1.8 | 1.0 | 6.6
Cc1ccc(-n2ncc3c(Nc4cccc(C)c4C)ncnc32)cc1 | -3.0 | -2.3 | -32.4* | 0.2 | -4.2 | -5.5
